Source: the supplement of paper PMC6555819

Key:
Experiment in all cases: PBM binding z-score (relative to random genomic background probes); higher = stronger binding; sequences stand for … in GC…GCGATTGACAGCGTAGAATGAAGG
[1] = system: RARb homodimer (NR concentration 270 nM)
Procedure, shortened: (§1)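 Probes were double-stranded and carried 34-nt variable regions with direct-repeat seeds, single-nucleotide variants, half-site ablations and random human genomic background sequences, printed on custom Agilent 4×180K protein-binding microarrays. Arrays were incubated 1 h with ligand-free nuclear receptor dimers in PBS pH 7.4, 2% milk, 0.02% Triton X-100, 1 mM DTT, 0.2 mg/mL BSA and 0.4 mg/ml salmon testes DNA. Antibodies against each partner (one per run) detected binding, and scanned fluorescence was regression-normalized. Binding z-scores use the random background probes as reference.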

[2] = system: RARg:RXRa (NR concentration 270 nM, RXRa partner concentration 90 nM)
Procedure, shortened: as §1

[3] = system: RARg homodimer (NR concentration 270 nM)
Procedure, shortened: as §1

[4] = system: RXRa DBDmut IVT, anti-RXR (DBD mutation: RXRa K156A/R161A, NR concentration 90 nM)
Procedure, shortened: as §1

[5] = system: RXRa homodimer (NR concentration 180 nM)
Procedure, shortened: as §1

[6] = system: THRa:RXRa (NR concentration 90 nM, RXRa partner concentration 90 nM)
Procedure, shortened: as §1

[7] = system: THRa homodimer (NR concentration 90 nM)
Procedure, shortened: as §1

[8] = system: VDR homodimer (NR concentration 270 nM)
Procedure, shortened: as §1

| Sequence | PBM binding z-score [1] | PBM binding z-score [2] | PBM binding z-score [3] | PBM binding z-score [4] | PBM binding z-score [5] | PBM binding z-score [6] | PBM binding z-score [7] | PBM binding z-score [8] |
| --- | --- | --- | --- | --- | --- | --- | --- | --- |
| CCGACTGGCGCAAAGGTTACCATACTCAGTACGA | 1.81 | 1.62 | 0.821 | 0.55 | 2.11 | 1.35 | -0.0334 | -0.00484 |
| ATCTCTAGGTAAAGTTCAGTGAAAGATCGATAGA | 2.65 | 2.18 | 2.77 | 1.72 | 1.42 | 1.24 | 0.317 | 2.53 |
| CCTACTGGGGCAAGGTCATTGATCAGTCAAAGCA | 3.3 | 4.12 | 3.61 | 1.28 | 3.54 | 3.25 | 1.6 | 3.27 |
| CAAACTAGGTCACAGCGGTCAAAGTCCGTGCGTA | 4.53 | 5.19 | 5.77 | 1.84 | 3.87 | 3.66 | 1.74 | 2.57 |
| CGAACTAGCTCATCCAGGACAGTGAATACATTGA | 0.118 | -0.191 | 0.156 | 0.64 | 0.0877 | 1 | 0.936 | 0.271 |
| GCGTCTGGGGCAAAGCAGGTTACCATAAGGTTGG | 1.13 | 0.435 | 0.815 | -0.387 | 0.339 | 3.04 | 0.0693 | -0.358 |
| ATCGAAAGGTCGAATGTGAGTATACCCACCCGAA | 2.63 | 3.91 | 3.72 | 1.77 | 4.23 | 2.01 | -0.0283 | 1 |
| CAAACTAGGTTACGAAAGGTCAAAGTCGAATGAC | 5 | 6.3 | 5.88 | 1.6 | 6.62 | 4.48 | 1.51 | 2.58 |
| GCGACTGGGGCATCAGGAGGTTACCATAACTTAA | 1.59 | 2.07 | 0.983 | 0.162 | 0.852 | 1.66 | -0.0939 | 0.186 |
| TCATATAGTTAAAGGTGAAAGTCGAACGATATGA | 1.34 | 1.47 | 1.18 | 0.551 | 2.08 | 1.23 | -0.586 | -0.0826 |
| ATCGAAAGGTCGAGGTGAGTGTAGAGAAAGGGAA | 2.96 | 4.37 | 4.06 | 0.896 | 4.28 | 3.21 | 0.885 | 0.854 |
| TCTGCTAGGTCAGTTGGTCAGCGAACGAGCTGCC | 2.57 | 2.96 | 3.87 | 0.527 | 0.834 | 1.21 | -0.151 | -0.461 |
| TCTAGTAGTTGATTAGGGCAACCGAAACAGCGGA | 0.439 | 0.0761 | -0.0123 | 0.339 | 0.492 | 0.48 | -0.325 | -0.315 |
| CCTAGTTGGTTAGGAGGTCACACACCGGATATGA | 3.78 | 4.04 | 3.53 | 0.861 | 3.97 | 3.42 | 2.5 | 3.06 |
| TAGCCTAGGTCATTCGGGGGCCAGTATAGAAAGC | 3.39 | 6.55 | 5.25 | 2.13 | 3.58 | 4.17 | 1.48 | 2.32 |
| TGTTGTAGATCAACAGGAGGTTAAGAAAGATCGA | 0.36 | 1.06 | 0.365 | -0.89 | 0.741 | 0.863 | -0.492 | -0.0284 |
| ACTAGCAGTCCAAGGGTCACTCAAGATTAGTCCG | 3.7 | 3.72 | 3.27 | 0.612 | 3.58 | 2.61 | 0.466 | 1.15 |
| TATACAGGGTCAAAGGCAAGAGTACGAATGTCGA | 3.28 | 5.58 | 5.01 | 3.09 | 6.4 | 3.48 | 1.05 | 3.39 |
| ATCTCTAGGTAAGACTCAGTTGAGTGAAGAACGC | -0.154 | 0.15 | 0.0573 | 0.17 | -0.0983 | 0.492 | 0.309 | 0.119 |
| ATATCTAGGTTAGCTGGGGTCATTCAGACTAGGC | 3.96 | 4.04 | 3.18 | 1.88 | 5.32 | 5.07 | 3.53 | 5.14 |
| CCTTACGGGTCACTAACAGGTTATAGCATTTGGA | 3.17 | 5.31 | 4.12 | 2.03 | 4.25 | 2.98 | 0.367 | 1.29 |
| TAGGCTAGGTCATTCAGGGGCCAGTATAGAAAGC | 3.57 | 6.42 | 4.85 | 1.71 | 3.26 | 3.7 | 0.658 | 1.95 |
| CAGACTAGGTCAAGGTCAAAGTCGGTTTGTGCCA | 5.11 | 6.12 | 6.67 | 2.61 | 6.04 | 4.32 | 3.45 | 4.18 |
| TCATATAGGTAATACGGGTGAAAGTCGGCATCTA | 0.258 | 0.35 | 0.383 | 1.33 | 0.921 | 0.697 | 0.103 | 0.0658 |
| TCTAGTTGGTCACGGAGGTCAAACACGACGGGTA | 4.53 | 5.24 | 5.02 | 1.28 | 5.47 | 3.78 | 2.02 | 3.62 |
| ACTAGCAGGCCAAGGTTGGGTCACTCAAACAAAG | 2.3 | 1.64 | 1.36 | -0.829 | 0.638 | 2.04 | 0.571 | 0.0121 |
| GCGACTGGGGAATCAGCAGGTTACCATAACTTAA | 0.164 | -0.241 | -0.452 | -0.352 | 0.0152 | 0.249 | -0.272 | -0.345 |
| CGAACTAGGGCAAGGACAGTGAATCTCCGCACGC | 0.945 | 0.544 | 1.17 | 0.123 | 0.145 | 1.09 | 0.786 | 0.0219 |
